Source: publication PMC4336329 (PLoS ONE, 2015)
The campaign covered roughly 310,000 compounds. About 14,000 (4.5%) showed an effect of 50% or more. The effect is printed as a negative number. This is one part of a sample in which strong results are shown more often than they occur.

molecular target: human ether-à-go-go-related gene (hERG) potassium channel (human, UniProt Q12809); test: primary screen, population patch clamp on CHO cells stably expressing hERG; higher = less effect of the substance
Sequence (Q12809 whole entry, looked up): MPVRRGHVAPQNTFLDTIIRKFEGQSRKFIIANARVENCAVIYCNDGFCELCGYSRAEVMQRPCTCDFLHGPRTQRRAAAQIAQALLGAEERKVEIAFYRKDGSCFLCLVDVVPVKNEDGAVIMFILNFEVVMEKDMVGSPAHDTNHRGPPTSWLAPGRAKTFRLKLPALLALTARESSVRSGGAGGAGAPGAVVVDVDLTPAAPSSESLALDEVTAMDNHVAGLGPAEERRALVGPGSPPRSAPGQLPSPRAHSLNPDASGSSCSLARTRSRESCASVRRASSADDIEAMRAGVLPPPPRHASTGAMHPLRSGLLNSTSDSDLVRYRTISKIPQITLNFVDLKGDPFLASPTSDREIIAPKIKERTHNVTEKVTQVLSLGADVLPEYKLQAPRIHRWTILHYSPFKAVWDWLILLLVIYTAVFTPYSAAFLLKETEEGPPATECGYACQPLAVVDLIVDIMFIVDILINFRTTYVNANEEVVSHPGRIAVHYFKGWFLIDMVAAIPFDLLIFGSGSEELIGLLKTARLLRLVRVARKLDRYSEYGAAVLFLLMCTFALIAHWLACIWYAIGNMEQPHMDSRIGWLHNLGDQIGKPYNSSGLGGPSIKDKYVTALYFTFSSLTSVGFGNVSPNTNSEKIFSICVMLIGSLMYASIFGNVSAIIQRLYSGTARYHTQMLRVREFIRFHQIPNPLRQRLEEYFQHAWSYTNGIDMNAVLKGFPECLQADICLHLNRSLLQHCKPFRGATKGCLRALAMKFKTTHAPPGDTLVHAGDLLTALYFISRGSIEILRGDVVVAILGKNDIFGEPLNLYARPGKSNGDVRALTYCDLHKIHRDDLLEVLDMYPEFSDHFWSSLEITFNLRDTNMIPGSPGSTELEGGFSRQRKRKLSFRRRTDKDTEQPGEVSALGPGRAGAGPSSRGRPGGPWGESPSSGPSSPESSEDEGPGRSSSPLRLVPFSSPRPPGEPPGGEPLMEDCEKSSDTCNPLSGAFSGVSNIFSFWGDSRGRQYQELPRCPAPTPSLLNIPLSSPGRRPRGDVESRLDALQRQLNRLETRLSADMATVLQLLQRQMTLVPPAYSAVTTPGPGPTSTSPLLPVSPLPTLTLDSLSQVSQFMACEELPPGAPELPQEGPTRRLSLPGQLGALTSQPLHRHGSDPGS
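Also: peak tail current of the secondary pulse compared with the same well before compound.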

Row | SMILES | hERG current change (%, negative = inhibition) at 10uM
1 | O=c1oc(-c2ccccc2NS(=O)(=O)c2ccc3ccccc3c2)nc2ccccc12 | 22.9%
2 | COCCCn1c(SCC(=O)Nc2oc(C)c3c(C)n[nH]c(=O)c23)nc2sc3c(c2c1=O)CCC3 | -49.7%
3 | CCCc1nc2sc3ccccc3c(=O)c2c(=O)n1CCOC | 9.8%
4 | O=C(c1ccc(COc2ccccc2Cl)o1)N1N=C(C(F)F)CC1(O)C(F)F (stereo not shown) | 17.1%
5 | COc1ccc(N2CCN(CC(O)COC(C)(C)C)CC2)cc1.O=C(O)C(=O)O (stereo not shown) | 10.2%
6 | CCc1ccc(CNC(=O)CCC(=O)N2Cc3cccc(OC)c3Oc3ncccc32)cc1 | -75%
7 | O=C1CSC(c2cn(-c3ccccc3)nc2-c2cccs2)N1Cc1ccccc1 (stereo not shown) | -1.38%
8 | COc1ccc(OCC2NCCc3cc(OC)c(OC)cc32)cc1 (stereo not shown) | -8.93%
9 | O=C(NCCc1ccccc1)C(=O)Nc1ccc([N+](=O)[O-])cc1 | -2.37%
10 | COc1ccc(S(=O)(=O)N2CCCCCC2)cc1NC(=O)CN1C(=O)NC(C)(c2ccccc2)C1=O (stereo not shown) | -31.4%
11 | O=C(c1cccs1)N1CCN(c2cc(Cl)ccc2Cl)CC1 | -33.8%
12 | COC(=O)c1c(-c2ccccc2)noc1-c1ccccc1 | 2.19%
13 | Cc1ccc(S(=O)(=O)N2CCN(C(=O)c3ccc(-n4cncn4)c([N+](=O)[O-])c3)CC2)cc1 | -52.5%
14 | CC(=O)N[C@@H](C)C(=O)N1CCC(n2nccc2NC(=O)CCCc2ccccc2)CC1 | -2.4%
15 | O=C(NCCc1cccc(F)c1)/C(=C/c1cccnc1)NC(=O)c1ccccc1 | -36.4%
16 | CC1CCCCN1CC(O)COCCC12CC3CC(CC(C3)C1)C2.Cl (stereo not shown) | -63.6%
17 | O=C(Cc1ccc(-n2c(=O)c3ccccc3n(Cc3ccc(F)cc3)c2=O)cc1)NCC1CCCO1 (stereo not shown) | -19.6%
18 | O=C(COC(=O)[C@@H]1CCCN1S(=O)(=O)c1ccc(Cl)cc1)NC1CCS(=O)(=O)C1 (stereo partly shown) | -14.7%
19 | CN1CCN(c2ccccc2NC(=O)c2ccc(-c3ccc(Cl)c(Cl)c3)o2)CC1 | -3.73%
20 | O=C(O)/C=C\C(=O)Nc1ccc(N2CCN(c3cccc(Cl)c3)CC2)cc1 | 10.2%
21 | CCOc1ccc(NC(=O)CN2CCCC2c2cccs2)cc1S(=O)(=O)N1CCCCC1 (stereo not shown) | -11.8%
22 | COc1ccc(C2c3[nH]c4ccccc4c3CCN2CCCn2cccn2)c(F)c1 (stereo not shown) | -3.85%

Row | SMILES | hERG current change (%, negative = inhibition) at 10uM
23 | O=C1CN(c2nc(-c3ccccc3)c3cc(Cl)ccc3n2)c2ccccc2N1 | 13.1%
24 | Cn1c2c(c(=O)n(C)c1=O)CN(CC1CCCO1)CN2 (stereo not shown) | 9.87%
25 | CC1(C)CC(NC(=O)c2cccc(S(=O)(=O)N(Cc3ccccc3)c3ccccc3)c2)CC(C)(C)N1 | -45.3%
26 | O=C(NCCC1=CCCCC1)c1ccc(F)cc1 | -9.04%
27 | CC1CN(C(=O)CCC(=O)NC2CCN(Cc3ccccc3)CC2)c2ccccc2O1 (stereo not shown) | -26.7%
28 | Cc1ccc2c(c1)N(C(=O)CCC(=O)N1CCN(c3cccc(C)c3C)CC1)CCO2 | -18.7%
29 | NC(=O)CSc1nnc(-c2cccs2)n1Cc1ccco1 | -13.9%
30 | c1ccc(-c2nc(N3CCNCC3)nc3ccccc23)cc1 | -65.2%
31 | COc1ccc(CCNCc2c(OC)ccc3ccccc23)cc1OC.Cl | -44.6%
32 | COC(=O)Cn1c2ccc(Cl)cc2c2nc(C)sc21 | 5.43%
33 | CC(C)(CO)NCc1ccccc1OCC(=O)Nc1ccccc1 | -14%
34 | COc1ccc(-c2cc3ccccc3n2CC(O)CNCCO)cc1.O=C(O)C(=O)O (stereo not shown) | 3.61%
35 | Cc1cccc2cc(CN(Cc3ccccc3)C(=O)N(C)C)c(=O)[nH]c12 | -11.5%
36 | Cc1ccc2nc(N3C(=O)C(O)=C(C(=O)c4ccc(C)o4)C3c3ccco3)sc2c1 (stereo not shown) | 12.8%
37 | Cc1ccc(Sc2ccc(CN3CCCC3)cc2[N+](=O)[O-])cc1 | -83%
38 | O=C(CCN1CCOCC1)Nc1ccc(F)cc1 | -10.5%
39 | CN1CCSc2ccc(C(=O)NCc3cccc(F)c3)cc21 | 16.6%
40 | O=C(C1=C[C@@H](c2ccc(C(F)(F)F)cc2)C[C@@H](OCCCCO)O1)N1CCOCC1 | -3.65%
41 | c1ccc(CCCN2CCOCC2)cc1 | 22.1%
42 | Br.Cc1nc2ncccn2c1-c1csc(Nc2ccc(S(N)(=O)=O)cc2)n1 | 0.703%
43 | Cn1c(=O)n(C)c2cc([N+](=O)[O-])c(N3CCNCC3)cc21 | 5.58%
44 | CC(C)CCN(C(=O)Nc1ccc(Cl)cc1)C1CCN(C(C)C)CC1 | -72.1%

Row | SMILES | hERG current change (%, negative = inhibition) at 10uM
45 | COc1ccccc1-c1nn(Cc2ccccc2)cc1C(=O)NCC(c1ccco1)N1CCCC1 (stereo not shown) | -64%
46 | C=CCNC(=O)c1ccc(N(C)S(=O)(=O)c2ccc(OC)cc2)cc1 | -57.4%
47 | COc1ccc(Cl)cc1NC(=O)CN(C)C(=O)c1cc(=O)c2ccccc2o1 | -28%
48 | COC(=O)c1ccccc1NC(=O)CN1CCC(NC(=O)c2ccccc2C)CC1 | -39.9%
49 | O=C(OCc1ccc([N+](=O)[O-])cc1)C1CC(=O)N(CCc2ccccc2)C1 (stereo not shown) | -69.4%
50 | COCCN(C)Cc1nc(C(c2ccccc2)c2ccccc2)no1 | 3.28%
51 | CCOc1cc(C(=S)N2CCOCC2)ccc1OS(=O)(=O)c1ccccc1[N+](=O)[O-] | 8.98%
52 | Cc1ccc(C(=O)N(Cc2cccs2)C2CCS(=O)(=O)C2)cc1 (stereo not shown) | 0.98%
53 | c1ccc(CCNc2nc(-c3ccncc3)nc3ccccc23)cc1 | 3.71%
54 | COc1ccc(C(=O)Nc2nnc(S(=O)(=O)N(C)Cc3ccccc3)s2)cc1 | 7.21%
55 | Cc1ccc(-n2cc(CN3CCN(Cc4nccn4C)CC3)c(-c3cccc(C)c3)n2)cc1 | -62.7%
56 | CCOC(=O)N1CCC(N2CCCC(C(=O)c3cc(C)c(OC)c(C)c3)C2)CC1 (stereo not shown) | -57.3%
57 | CCCCCCn1c(O)c(C=NC2CCN(Cc3ccccc3)CC2)c(=O)[nH]c1=O | -65.7%
58 | C/C(CCc1oc2ccc(Cl)cc2c1-c1ccc(C)o1)=N\O | 22.9%
59 | Nc1ncnc2c1ncn2C1O[C@H](CO)[C@@H](O)[C@@H]1O (stereo partly shown) | -8.74%
60 | Cc1cc(C)cc(NC(=S)NC2CC3CCCC(C2)N3C2CC2)c1 (stereo not shown) | -67.3%
61 | CCOC(=O)c1ccc(-n2ccnc2)c(NC(=O)c2ccc(Cl)cc2)c1 | -66.2%
62 | CC1CCc2[nH]c3ccc(C(=O)N(C)CC(=O)Nc4ccccc4C(F)(F)F)cc3c2C1 (stereo not shown) | 4.13%
63 | CN=C1CN(O)C(c2ccccc2)=c2cc(Cl)ccc2=N1 | 18.6%
64 | CCc1ccc2nc(N3CCN(C)CC3)c(C#N)cc2c1 | -54.3%
65 | CCOC(=O)Cc1csc(NC(=O)C(C)c2ccc([N+](=O)[O-])cc2)n1 (stereo not shown) | -55.9%
66 | COc1cc(OC)cc(C(=O)OCC(=O)NCc2ccco2)c1 | 2.94%

Row | SMILES | hERG current change (%, negative = inhibition) at 10uM
67 | COc1ccc(-c2cc3ccccc3n2CC(O)CN2CCOCC2)cc1 (stereo not shown) | -13.5%
68 | CCCN(C(=O)c1cnccn1)c1c(N)n(Cc2ccccc2)c(=O)[nH]c1=O | 0.0848%
69 | O=C(NCCC1=CCCCC1)c1c(O)nc2ccccn2c1=O | 0.215%
70 | CCOC(=O)c1[nH]c(C)c(C(=O)OCCOc2cccc(C)c2)c1C | 5.99%
71 | CNC(=O)c1ccc(NC(=O)CC2SC(N3CCCC3)=NC2=O)cc1 (stereo not shown) | -4.89%
72 | CN(C)c1ccnc2sc3c(=O)n(-c4ccccc4)cnc3c12 | -17.9%
73 | O=c1c[n+]([O-])c2ccccc2n1OCc1ccccn1 | 18.9%
74 | CCO[C@H]1c2c(ccc3ccc(=O)oc23)OC(C)(C)[C@@H]1O | 20.9%
75 | CC(C)N(C(=O)CSc1nc2ccccc2n1Cc1ccc(F)cc1)C(C)C | -27.3%
76 | CC(C)CN(CC(C)C)CC(O)CN(c1ccccc1)S(=O)(=O)c1ccccc1[N+](=O)[O-] (stereo not shown) | -51.5%
77 | Cc1cc(C)c(NC(=O)CN(C)C(C)C(=O)N2CCc3ccccc32)c(C)c1 (stereo not shown) | -50.3%
78 | CCCc1cc(=O)oc2c(CN(CC)CC)c(O)c(Cl)cc12 | -39.8%
79 | COc1ccc(CCNC(=O)C2CC3Cn4c(nc5ccccc54)C3N2Cc2ccccc2)cc1 (stereo not shown) | -49.7%
80 | COc1ccccc1C(=O)Oc1cc(N)n(S(=O)(=O)c2ccc(C)cc2)n1 | -7.77%
81 | N#CCSc1nnc(C2CCCCC2)n1Cc1ccccc1 | -11.6%
82 | Cc1c(C)c2ccc(OCC(=O)N3CCC(C(=O)O)CC3)cc2oc1=O | -6.41%
83 | COc1ccc(-c2cc(=Nc3c(C)n(C)n(-c4ccccc4)c3=O)c3ccccc3o2)cc1 | -68.1%
84 | Cc1ccccc1-n1ncc(C(C)NC(=O)c2ccccc2)c1C (stereo not shown) | -4.33%
85 | Cc1ccc(S(=O)(=O)N(C)CCCC(=O)Nc2ccncc2)cc1 | -63%
86 | COCCNC(=S)Nc1ccc2nc(N3CCCC3)cc(C)c2c1 | -71.6%
87 | CCOc1ccc(OCC)c(S(=O)(=O)NCc2ccccc2)c1 | -10.1%
88 | Fc1ccc(NC(=S)NCCc2ccccc2)c(F)c1F | -1.12%
